Measurements: PubChem BioAssay AID1159580 (chemical genetic matrix, 2015)
Screen size: about 5,500 compounds; about 2,000 (36%) were called active. Inconclusive results (about 18%) are left out. Rule as the data show it: active = normalized growth mostly below about 0.91 (no sharp cut-off); inconclusive = no clear call, values can overlap the other calls; inactive = mostly above about 0.92. Some of the results follow.

Assay: chemical genetic growth profiling, strain panel (AID 1159580);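 also: tested at 20 µM; growth read once vehicle control cultures reached saturation at 30 °C; 1 = growth at the plate median or of vehicle wells; lower values mean less growth of the strain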
Conditions: growth OD

Measured: normalized growth

NC[C@@H]1O[C@H](O[C@@H]2[C@@H](CO)OC(O[C@@H]3[C@@H](O)[C@H](N)C[C@H](N)[C@H]3OC3O[C@H](CN)[C@@H](O)[C@H](O)[C@H]3N)[C@@H]2O)[C@H](N)[C@@H](O)[C@@H]1O (some centres not stated)
inactive: S. cerevisiae deletion strains, locus YJR075W, strain HOC1, stronger effect = lower value 1.02 | S. cerevisiae deletion strains, locus YKL009W, strain mrt4, stronger effect = lower value 1.06 | S. cerevisiae deletion strains, locus YKL068W, stronger effect = lower value 1.01 | S. cerevisiae deletion strains, locus YKL085W, strain MDH1 (second series), stronger effect = lower value 1.01 | S. cerevisiae deletion strains, locus YKL085W, strain MDH1, stronger effect = lower value 1.01 | S. cerevisiae deletion strains, locus YKL160W, strain elf1, stronger effect = lower value 1.02 | S. cerevisiae deletion strains, locus YKL190W, strain CNB1, stronger effect = lower value 1 | S. cerevisiae deletion strains, locus YKR001C, strain vps1, stronger effect = lower value 1.04 | S. cerevisiae deletion strains, locus YKR026C, strain gcn3, stronger effect = lower value 1.03 | S. cerevisiae deletion strains, locus YKR091W, strain srl3, stronger effect = lower value 1.02 | S. cerevisiae deletion strains, locus YLL001W, strain dnm1, stronger effect = lower value 1.06 | S. cerevisiae deletion strains, locus YLL026W, stronger effect = lower value 1.02 | S. cerevisiae deletion strains, locus YLL041C, strain sdh2, stronger effect = lower value 1.02 | S. cerevisiae deletion strains, locus YLR027C, strain aat2, stronger effect = lower value 1.01 | S. cerevisiae deletion strains, locus YLR039C, strain RIC1, stronger effect = lower value 0.973 | S. cerevisiae deletion strains, locus YLR058C, strain SHM2, stronger effect = lower value 1 | S. cerevisiae deletion strains, locus YLR102C, strain apc9, stronger effect = lower value 1.02 | S. cerevisiae deletion strains, locus YLR113W, strain HOG1, stronger effect = lower value 0.981 | S. cerevisiae deletion strains, locus YLR221C, strain rsa3, stronger effect = lower value 1.04 | S. cerevisiae deletion strains, locus YLR258W, strain gsy2, stronger effect = lower value 1.01 | S. cerevisiae deletion strains, locus YLR262C, strain YPT6 (second series), stronger effect = lower value 1.03 | S. cerevisiae deletion strains, locus YLR262C, strain YPT6, stronger effect = lower value 1.02 | S. cerevisiae deletion strains, locus YLR268W, strain sec22, stronger effect = lower value 1.05 | S. cerevisiae deletion strains, locus YLR320W, strain mms22, stronger effect = lower value 1.05 | S. cerevisiae deletion strains, locus YLR330W, strain CHS5, stronger effect = lower value 0.996 | S. cerevisiae deletion strains, locus YLR342W, strain FKS1 (second series), stronger effect = lower value 1.03 | S. cerevisiae deletion strains, locus YLR342W, strain FKS1, stronger effect = lower value 1.03 | S. cerevisiae deletion strains, locus YLR357W, strain rsc2, stronger effect = lower value 1.04 | S. cerevisiae deletion strains, locus YLR370C, strain arc18, stronger effect = lower value 1.04 | S. cerevisiae deletion strains, locus YLR371W, strain rom2, stronger effect = lower value 1.02 | S. cerevisiae deletion strains, locus YLR384C, strain iki3, stronger effect = lower value 1.03 | S. cerevisiae deletion strains, locus YLR418C, strain cdc73, stronger effect = lower value 1.04 | S. cerevisiae deletion strains, locus YML016C, strain PPZ1, stronger effect = lower value 1.01 | S. cerevisiae deletion strains, locus YML032C, strain rad52, stronger effect = lower value 1.02 | S. cerevisiae deletion strains, locus YML120C, strain ndi1, stronger effect = lower value 1.05 | S. cerevisiae deletion strains, locus YML124C, strain tub3, stronger effect = lower value 1.01 | S. cerevisiae deletion strains, locus YMR058W, strain fet3, stronger effect = lower value 1.03 | S. cerevisiae deletion strains, locus YMR078C, strain ctf18, stronger effect = lower value 1.04 | S. cerevisiae deletion strains, locus YMR125W, strain sto1, stronger effect = lower value 1.04 | S. cerevisiae deletion strains, locus YMR129W, stronger effect = lower value 1.02 | S. cerevisiae deletion strains, locus YMR205C, strain PFK2, stronger effect = lower value 1.03 | S. cerevisiae deletion strains, locus YMR223W, strain ubp8, stronger effect = lower value 1 | S. cerevisiae deletion strains, locus YMR231W, strain pep5, stronger effect = lower value 1.03 | S. cerevisiae deletion strains, locus YMR263W, strain SAP30, stronger effect = lower value 1.01 | S. cerevisiae deletion strains, locus YMR307W, strain GAS1, stronger effect = lower value 1.1 | S. cerevisiae deletion strains, locus YNL067W, strain RPL9B, stronger effect = lower value 1.02 | S. cerevisiae deletion strains, locus YNL071W, strain lat1, stronger effect = lower value 1.03 | S. cerevisiae deletion strains, locus YNL128W, strain TEP1, stronger effect = lower value 1.02 | S. cerevisiae deletion strains, locus YNL153C, strain GIM3, stronger effect = lower value 1 | S. cerevisiae deletion strains, locus YNL183C, strain NPR1, stronger effect = lower value 0.944 | S. cerevisiae deletion strains, locus YNL209W, strain ssb2, stronger effect = lower value 1.03 | S. cerevisiae deletion strains, locus YNL233W, strain BNI4, stronger effect = lower value 0.985 | S. cerevisiae deletion strains, locus YNL248C, strain rpa49, stronger effect = lower value 0.992 | S. cerevisiae deletion strains, locus YNL250W, strain rad50, stronger effect = lower value 1 | S. cerevisiae deletion strains, locus YNL271C, strain bni1, stronger effect = lower value 1.02 | S. cerevisiae deletion strains, locus YNL298W, strain CLA4, stronger effect = lower value 1.01 | S. cerevisiae deletion strains, locus YNL307C, strain MCK1, stronger effect = lower value 1.02 | S. cerevisiae deletion strains, locus YNL322C, strain KRE1 (second series), stronger effect = lower value 1.04 | S. cerevisiae deletion strains, locus YNL322C, strain KRE1, stronger effect = lower value 0.997 | S. cerevisiae deletion strains, locus YNR049C, strain mso1, stronger effect = lower value 1.03 | S. cerevisiae deletion strains, locus YNR052C, strain pop2, stronger effect = lower value 1.01 | S. cerevisiae deletion strains, locus YOL006C, strain TOP1, stronger effect = lower value 0.979 | S. cerevisiae deletion strains, locus YOL012C, strain htz1 0.869 | S. cerevisiae deletion strains, locus YOL147C, strain pex11, stronger effect = lower value 1.01 | S. cerevisiae deletion strains, locus YOR001W, strain rrp6, stronger effect = lower value 0.982 | S. cerevisiae deletion strains, locus YOR061W, strain CKA2, stronger effect = lower value 1.01 | S. cerevisiae deletion strains, locus YOR069W, strain VPS5, stronger effect = lower value 1 | S. cerevisiae deletion strains, locus YOR070C, strain gyp1, stronger effect = lower value 1.03 | S. cerevisiae deletion strains, locus YOR080W, strain dia2, stronger effect = lower value 1.03 | S. cerevisiae deletion strains, locus YOR083W, strain WHI5, stronger effect = lower value 1.02 | S. cerevisiae deletion strains, locus YOR106W, strain vam3, stronger effect = lower value 1.04 | S. cerevisiae deletion strains, locus YOR136W, strain idh2, stronger effect = lower value 1.01 | S. cerevisiae deletion strains, locus YOR144C, strain elg1, stronger effect = lower value 1.02 | S. cerevisiae deletion strains, locus YOR184W, strain ser1, stronger effect = lower value 1.03 | S. cerevisiae deletion strains, locus YOR231W, strain MKK1, stronger effect = lower value 1.01 | S. cerevisiae deletion strains, locus YOR265W, strain rbl2, stronger effect = lower value 1.02 | S. cerevisiae deletion strains, locus YOR270C, strain vph1, stronger effect = lower value 1.06 | S. cerevisiae deletion strains, locus YOR290C, strain snf2, stronger effect = lower value 1.04 | S. cerevisiae deletion strains, locus YOR316C, strain cot1, stronger effect = lower value 1.03 | S. cerevisiae deletion strains, locus YPL051W, strain arl3, stronger effect = lower value 1.01 | S. cerevisiae deletion strains, locus YPL055C, strain LGE1, stronger effect = lower value 0.973 | S. cerevisiae deletion strains, locus YPL078C, strain atp4, stronger effect = lower value 1.01 | S. cerevisiae deletion strains, locus YPL106C, strain sse1, stronger effect = lower value 1.01 | S. cerevisiae deletion strains, locus YPL240C, strain hsp82, stronger effect = lower value 1.03 | S. cerevisiae deletion strains, locus YPL241C, strain CIN2, stronger effect = lower value 0.998 | S. cerevisiae deletion strains, locus YPL256C, strain CLN2, stronger effect = lower value 0.997 | S. cerevisiae deletion strains, locus YPR119W, strain clb2, stronger effect = lower value 1.02 | S. cerevisiae deletion strains, locus YPR141C, strain kar3, stronger effect = lower value 1.02 | S. cerevisiae deletion strains, locus YPR163C, strain tif3, stronger effect = lower value 1.03 | S. cerevisiae deletion strains, locus YPR167C, strain met16, stronger effect = lower value 1.02 | S. cerevisiae deletion strains, strain wtn01, stronger effect = lower value 1.03 | S. cerevisiae strains, strain wild type, stronger effect = lower value 1.01
